Consider 28 molecules from ChEMBL document CHEMBL4513146, “CO-ADD screening of Karazin Kharkiv National University (Ukraine) compounds”.

Broadly, the Inhibition is the change of the read-out against control, counted positive when it falls.

SMILES strings stand for the structures. Results with a measured potency or affinity are listed apart.

One assay has as its system Klebsiella pneumoniae. Conditions: Concentration 32 ug.mL-1;; ASSAY_TEST Inhibition of Bacterial Growth; detection method Absorption (OD600); MEDIA CAMHB; plate type 384well; NBS; CORNING #3640; time 18 hr.
For another assay, the system named is Candida albicans. The conditions noted are these: Concentration 32 ug.mL-1; ASSAY_TEST Inhibition of Fungal Growth; detection method Absorption (OD530).
Another assay deals with Cryptococcus neoformans. Conditions: Concentration 32 ug.mL-1; ASSAY_TEST Inhibition of Fungal Growth; detection method Resazurin; Absorption (OD600-OD570); plate type 384well; NBS; CORNING #3640. Background: Alamar Blue is a resazurin reagent that responds to reducing activity.

As to `Cc1ccccc1Cn1nc2ccc(-c3ccccc3)nn2c1=O`, the Inhibition in the assay on Klebsiella pneumoniae is reported as 7.15%; in the assay with Candida albicans it was 0.4%; in the assay on Cryptococcus neoformans it was -8.99%.

As to `CCc1nnc2c(SCC(=O)Nc3ccc(C(=O)OC)cc3)nc3ccccc3n12`, the figures for the Inhibition with Klebsiella pneumoniae, in the assay on Candida albicans and in the assay on Cryptococcus neoformans were 5.41%, 4.91% and -21.71%, respectively.

Consider `Cc1ccc(C)c(Cn2nc3c(=O)n(-c4cccc(Cl)c4C)ccn3c2=O)c1`, for which the results for the Inhibition with Klebsiella pneumoniae, in the assay on Candida albicans and with Cryptococcus neoformans were 3.77%, 2.62% and -13.68%, respectively.

`COc1ccc(-c2cc3c4nn(CC(=O)Nc5cc(C)ccc5OC)c(=O)n4ccn3n2)cc1`: the Inhibition in the assay on Klebsiella pneumoniae is 8.5%; in the assay with Candida albicans it was 13.11%; in the assay on Cryptococcus neoformans it was -15.79%.

`Cc1ccc(-c2cc3c4nn(CC(=O)Nc5cccc(C)c5C)c(=O)n4ccn3n2)cc1C`: the Inhibition was 14.55% in the assay on Klebsiella pneumoniae, 0.02% with Candida albicans and -23.37% in the assay on Cryptococcus neoformans.

In the case of `COc1ccc(-c2cc3c4nn(CC(=O)N5CCCc6ccccc65)c(=O)n4ccn3n2)cc1`, the values for the Inhibition in the assay with Klebsiella pneumoniae, in the assay on Candida albicans and in the assay with Cryptococcus neoformans were 10.34%, 3.82% and -13.79%, respectively.

On to `CCOC(=O)c1ccc(NC(=O)Cn2nc3ccc(SCc4ccc(Cl)cc4)nn3c2=O)cc1`, for which the Inhibition in the assay with Klebsiella pneumoniae is given as 5.68%; with Candida albicans, 34.69%; in the assay on Cryptococcus neoformans, -19.64%.

Consider `CCCn1c(=O)c2sccc2n2c(=O)n(CC(=O)c3ccc(OC)c(OC)c3)nc12`, for which the results for the Inhibition with Klebsiella pneumoniae, with Candida albicans and in the assay with Cryptococcus neoformans were 5.35%, -1.4% and -6.57%, respectively.

Regarding `O=C(Cn1nc2c3cc(-c4ccc(Cl)cc4)nn3ccn2c1=O)NC1CCCC1`, the Inhibition with Klebsiella pneumoniae is listed as 4.67%; in the assay on Candida albicans, 2.49%; in the assay with Cryptococcus neoformans, -18.35%.

Regarding `COc1ccccc1CNC(=O)Cn1nc2c(N3CCC(C)CC3)nccn2c1=O`, the Inhibition in the assay with Klebsiella pneumoniae is reported as 13.15%; in the assay with Candida albicans it was 4.39%; in the assay with Cryptococcus neoformans it was -8.45%.

On to `O=C(CCc1nnc2c(N3CCCCC3)nc3ccccc3n12)NCc1ccccc1Cl`, for which the Inhibition with Klebsiella pneumoniae is reported as 12.77%; with Candida albicans, 4.01%; in the assay on Cryptococcus neoformans it was -16.16%.

In the case of `CCc1ccccc1NC(=O)Cn1nc2c(SCc3ccc(Cl)cc3)nccn2c1=O`, the Inhibition in the assay with Klebsiella pneumoniae is given as 13.77%; in the assay with Candida albicans, 2.88%; with Cryptococcus neoformans, -20.04%.

For the molecule `COc1ccc(-c2cc3c4nn(CC(=O)Nc5cccc(C(C)=O)c5)c(=O)n4ccn3n2)cc1`, the Inhibition in the assay on Klebsiella pneumoniae is given as 3.99%; with Candida albicans it was 4.25%; in the assay with Cryptococcus neoformans it was -13.63%.

For the molecule `Cc1cc(C)cc(Nc2nc(C)cc3nn(CC(=O)Nc4cccc(Cl)c4)c(=O)n23)c1`, the Inhibition in the assay on Klebsiella pneumoniae is on record as 7.28%; with Candida albicans it was 4.92%; in the assay on Cryptococcus neoformans, -8.23%.

With `Cc1ccc(NC(=O)Cn2nc3c(SCc4ccccc4)nccn3c2=O)cc1C`, the Inhibition is 8.81% with Klebsiella pneumoniae, 15.8% in the assay on Candida albicans and -18.48% in the assay on Cryptococcus neoformans.

For `Cc1ccc(Oc2nccn3c(=O)n(CC(=O)NCc4cccs4)nc23)cc1`, the results for the Inhibition with Klebsiella pneumoniae, with Candida albicans and in the assay with Cryptococcus neoformans were 11.41%, 2.18% and -8.11%, respectively.

For `COc1cc(NC(=O)Cn2nc3ccc(SCc4ccc(Cl)cc4)nn3c2=O)cc(OC)c1`, the Inhibition in the assay with Klebsiella pneumoniae is 1.27%; in the assay on Candida albicans it was 5.86%; with Cryptococcus neoformans, -31.85%.

On to `COc1cccc(Cn2nc3n(CCC(=O)NC4CCCCC4)c(=O)c4ccccc4n3c2=O)c1`, for which the results for the Inhibition with Klebsiella pneumoniae, in the assay on Candida albicans and with Cryptococcus neoformans were 9.79%, 5.45% and -13.5%, respectively.

In the case of `O=c1c2sccc2n2c(=O)n(Cc3ccccc3F)nc2n1CCc1ccccc1`, the Inhibition in the assay with Klebsiella pneumoniae is 8.76%; with Candida albicans, 0.77%; in the assay with Cryptococcus neoformans, -30.71%.

Take `Cc1ccc(Oc2nccn3c(=O)n(CC(=O)Nc4ccc(Cl)cc4F)nc23)cc1`: the Inhibition in the assay on Klebsiella pneumoniae is 8.24%; in the assay on Candida albicans it was 4.29%; with Cryptococcus neoformans it was -15%.

With `N#CCn1nc2n(Cc3ccc(F)cc3)c(=O)c3ccccc3n2c1=O`, the Inhibition in the assay with Klebsiella pneumoniae is recorded as 3.36%; with Candida albicans it was 3.09%; in the assay on Cryptococcus neoformans, -7.73%.

With `Cc1ccccc1N1CCN(c2nccn3c(=O)n(CC(=O)NCc4cc(F)cc(F)c4)nc23)CC1`, the results for the Inhibition with Klebsiella pneumoniae, with Candida albicans and with Cryptococcus neoformans were 4.01%, 0.32% and -4.76%, respectively.

`Cc1cccc(NC(=O)Cn2nc3c4cc(-c5ccc(Cl)cc5)nn4ccn3c2=O)c1C`: the figures for the Inhibition in the assay with Klebsiella pneumoniae, with Candida albicans and with Cryptococcus neoformans were 3.93%, 0.51% and -23.15%, respectively.

For `CCCCn1c(=O)c2sccc2n2c(=O)n(CC(=O)NC(C)CC)nc12` (centres undefined), the results for the Inhibition in the assay with Klebsiella pneumoniae, in the assay on Candida albicans and in the assay on Cryptococcus neoformans were -2.58%, 3.27% and -15.7%, respectively.

Take `Cc1ccc(Sc2nccn3c(=O)n(CC(=O)Nc4cccc(Br)c4)nc23)c(C)c1`: the Inhibition in the assay with Klebsiella pneumoniae is 7.97%; in the assay on Candida albicans it was 8.72%; in the assay on Cryptococcus neoformans, -18.33%.

With `Cc1ccc(Oc2nccn3c(=O)n(CC(=O)NCCC4=CCCCC4)nc23)cc1`, the Inhibition with Klebsiella pneumoniae was 12.14%; in the assay on Candida albicans, 4.38%; with Cryptococcus neoformans, -9.17%.

Consider `CC1CCc2c(sc3ncn4c(=O)n(CC(=O)Nc5ccc6c(c5)CCC6)nc4c23)C1` (centres undefined), for which the results for the Inhibition in the assay on Klebsiella pneumoniae, in the assay on Candida albicans and in the assay with Cryptococcus neoformans were 13.08%, 4.62% and -27.54%, respectively.

Turning to `O=c1c2sccc2n2c(SCc3cccc(C(F)(F)F)c3)nnc2n1Cc1ccc(F)cc1`, the Inhibition in the assay with Klebsiella pneumoniae is 10.74%; with Candida albicans, 2.55%; with Cryptococcus neoformans, -25.66%.
